# Source: PubChem BioAssay (NCATS)
# Inconclusive results are not listed. A call without a number means that no potency is given here. Values without a mark were called inactive. Activity calls are given as the source filed them. Calls come from the whole dose curve; as a rule, active = well fitted curve in the direction sought with a large enough effect; inconclusive = small, poorly fitted or top-dose-only effect, or another doubt; inactive = no such curve, though single readings can be large; an effect the other way counts as inactive or inconclusive.
# Assays:
# [1] = Primary qHTS for inhibitors of nuclear receptor binding SET domain protein 2 (NSD2) in an isogenic RCH-ACV NSD2 p.E1099K mutant (9B) (AID 1645876); conditions: RCH-ACV NSD2 E1099K (9B) viability, CellTiter-Glo, 72 h; series mostly up to 44.9 µM
# [2] = Primary qHTS for inhibitors of nuclear receptor binding SET domain protein 2 (NSD2) in an RCH-ACV wild type WT cells (2C) (AID 1645877); conditions: RCH-ACV (leukaemia line) NSD2 WT (2C) viability, CellTiter-Glo, 72 h; series mostly up to 44.9 µM
# Note: nearly all actives have a fitted effect of over 70% in size.
# Potency is the fitted concentration of half-maximal effect.
smiles,measurement,setting,value
CC1CCC2C(C)(C)C(O)CCC2(C)C12Cc1c(O)cc3c(c1O2)CN=C3N (stereo not drawn),Potency,[1],inactive
same,Potency,[2],inactive
O=c1c2ccccc2nc2n1CCC2O (stereo not drawn),Potency,[1],inactive
same,Potency,[2],inactive
CC1(C)CC2C3=CCC4C5(C)CCC(OC6OC(CO)C(O)C(OC7OC(CO)C(O)C(OC8OC(CO)C(O)C(OC9OC(COC%10OC(CO)C(O)C(O)C%10O)C(O)C(O)C9O)C8O)C7O)C6O)C(C)(C)C5CCC4(C)C3(C)CCC2(C(=O)O)CC1O (stereo not drawn),outcome,[1],inactive [at 9.23 µM]
same,"activity change, negative = cell killing",[2],4.6% [at 9.23 µM]
CC1CCC2C(C)(C)CC(C)(CO)C2(O)C1C(=O)O (stereo not drawn),Potency,[1],inactive
same,Potency,[2],inactive
Cc1c(CN(C)C(=O)/C=C/c2cnc3c(c2)CCC(=O)N3)oc2ccccc12,Potency,[1],inactive
same,Potency,[2],inactive
CC(C)C(=O)O[C@@H]1[C@@H](O)[C@@H](O[C@H]2O[C@H](CO)[C@@H](O)[C@H](O)[C@H]2O)O[C@H](CO)[C@H]1O,Potency,[1],inactive
same,Potency,[2],inactive
C=CC1C(O[C@@H]2O[C@H](CO)[C@@H](O)[C@H](O)[C@H]2O)OC=C(C(=O)OC)C1Cc1nccc2c1[nH]c1ccccc12 (stereo partly drawn),Potency,[1],inactive
same,Potency,[2],inactive
CC(NC(=O)CC(=O)O)c1nc2ccccc2c(=O)[nH]1 (stereo not drawn),Potency,[1],inactive
same,Potency,[2],inactive
C=C1C[C@@]23CC[C@@H]4[C@](C)(C(=O)O)CCC[C@@]4(C)C2=CC[C@H]1C3,Potency,[1],inactive
same,Potency,[2],inactive
COC(=O)C1=COC(OC2OC(CO)C(O)C(O)C2O)C2C1CC(OC(=O)C(O)CC(=O)O)C2C (stereo not drawn),Potency,[1],inactive
same,Potency,[2],inactive
CC(/C=C/[C@]1(O)[C@@]2(C)CO[C@@]1(C)C[C@@H](O)C2)=C\C(=O)O[C@@H]1O[C@H](CO)[C@@H](O)[C@H](O)[C@H]1O,Potency,[1],inactive
same,Potency,[2],inactive
CC1(C)CC[C@]2(C(=O)O)CC[C@]3(C)C(=CCC4[C@@]5(C)CC[C@H](O[C@@H]6O[C@H](C(=O)O)[C@@H](O)[C@H](O)[C@H]6O)C(C)(CO)C5CC[C@]43C)C2C1 (stereo partly drawn),Potency,[1],inactive
same,Potency,[2],inactive
CC1(C)CCCC2(C)C1C(O)C=C(CO)C2(O)C(=O)O (stereo not drawn),Potency,[1],inactive
same,Potency,[2],inactive
CC(=O)O[C@@H]1[C@H](O[C@@H]2OC[C@](O)(CO)[C@H]2O)[C@@H](O[C@@H]2O[C@@H](C)[C@H](O)[C@@H](O)[C@H]2O)[C@H](OC(=O)[C@]23CCC(C)(C)C[C@H]2C2=CCC4[C@@]5(C)C[C@H](O)[C@H](O[C@@H]6O[C@H](C(=O)O)[C@@H](O)[C@H](O)[C@H]6O)[C@@](C)(C(=O)O)C5CC[C@@]4(C)[C@]2(C)CC3)O[C@@H]1C (stereo partly drawn),"activity change, negative = viability loss",[1],-7.7% [at 9.23 µM]
same,"activity change, negative = cell killing",[2],-8.29% [at 9.23 µM]
C=C1C2=CC(O)C(C)C1(C)CC/C(C)=C/CCC1(C)OC1C2=O (stereo not drawn),Potency,[1],inactive
same,Potency,[2],inactive
Cc1ncc([N+](=O)[O-])n1CC(O)CN1CCOCC1 (stereo not drawn),Potency,[1],inactive
same,Potency,[2],inactive
CC(C)[C@@H](C)/C=C/[C@@H](C)[C@H]1CC[C@H]2C3=CC=C4C[C@@H](O)CC[C@]4(C)[C@H]3CC[C@]12C,Potency,[1],inactive
same,Potency,[2],inactive
COc1cc([C@H]2OC[C@]3(OC(C)=O)[C@@H](c4ccc(O[C@@H]5O[C@H](CO)[C@@H](O)[C@H](O)[C@H]5O)c(OC)c4)OC[C@H]23)ccc1O,Potency,[1],inactive
same,Potency,[2],inactive
C=CC1C(O[C@@H]2O[C@H](CO)[C@@H](O)[C@H](O)[C@H]2O)OC=C(C(=O)OC)C1CC(=O)O (stereo partly drawn),Potency,[1],inactive
same,Potency,[2],inactive
CC(=O)c1c(O)cc2c(c1C)C(=O)CC(O)C2 (stereo not drawn),Potency,[1],inactive
same,Potency,[2],inactive
CCCCCCc1cccc(NC(=O)[C@H](N)CCP(=O)(O)O)c1,outcome,[1],inactive [at 9.23 µM]
same,outcome,[2],inactive [at 9.23 µM]
C[C@@H]1O[C@@H](O[C@@H]2[C@@H](O)[C@@H](O)[C@H](O[C@@H]3[C@@H](O)[C@@H](O[C@]4(CO)O[C@H](CO)[C@@H](O)[C@@H]4OC(=O)/C=C/c4ccc(O)cc4)O[C@H](CO)[C@H]3OC(=O)/C=C/c3ccc(O)cc3)O[C@H]2C)[C@H](O)[C@H](O)[C@H]1O,outcome,[1],inactive [at 9.23 µM]
same,"activity change, negative = cell killing",[2],1.92% [at 9.23 µM]
COC(=O)[C@@]1(O)C=CC[C@@H]2[C@@]3(C)C[C@@H](c4ccoc4)OC(=O)[C@H]3CC[C@]21C,Potency,[1],inactive
same,Potency,[2],inactive
O=C(O)CCc1cccc(O[C@@H]2O[C@H](CO)[C@@H](O)[C@H](O)[C@H]2O)c1O,Potency,[1],inactive
same,Potency,[2],inactive
C/C=C(\C)C(=O)OC[C@H]1O[C@H](O[C@H]2O[C@H](CO)[C@@H](OC(=O)/C(C)=C/C)[C@H](O)[C@H]2O[C@@H]2O[C@H](CO)[C@@H](O)[C@H](O)[C@H]2O)[C@H](O[C@@H]2O[C@H](CO)[C@@H](O)[C@H](O)[C@H]2O)[C@@H](O)[C@@H]1O,outcome,[1],inactive [at 9.23 µM]
same,outcome,[2],inactive [at 9.23 µM]
C[C@@H]1C[C@H](O)/C=C/[C@H](O)[C@@H](O)CC(=O)O1,Potency,[1],inactive
same,Potency,[2],inactive
C/C=C1\[C@H](O[C@@H]2O[C@H](CO)[C@@H](O)[C@H](O)[C@H]2O)OC=C(C(=O)OC)[C@H]1CC(=O)OC,Potency,[1],inactive
same,Potency,[2],inactive
C[C@@H]1O[C@@H](O[C@H]2[C@H](O[C@H]3[C@H](O[C@H]4CC[C@@]5(C)C(CC[C@]6(C)C5CC=C5[C@@H]7CC(C)(C(=O)O)C[C@@H](O)[C@]7(C)CC[C@]56C)[C@@]4(C)CO)O[C@H](C(=O)O)[C@@H](O)[C@@H]3O)O[C@H](CO)[C@H](O)[C@@H]2O)[C@H](O)[C@H](O)[C@H]1O (stereo partly drawn),"activity change, negative = viability loss",[1],-4.48% [at 9.23 µM]
same,"activity change, negative = cell killing",[2],-5.72% [at 9.23 µM]
CC(C)(O)C1CCC2(C)C3C(O)C4C(C13)C42CO (stereo not drawn),Potency,[1],inactive
same,Potency,[2],inactive
CC1CCC2(C(=O)OC3OC(CO)C(O)C(O)C3O)CCC3(C)C(=CCC4C5(C)CC(O)C(O)C(C)(C(=O)O)C5CCC43C)C2C1(C)O (stereo not drawn),Potency,[1],inactive
same,Potency,[2],inactive
C[C@]12CCC[C@](C)(C(=O)O)C1CCC13C=C(CO)C(CCC12)C3 (stereo partly drawn),Potency,[1],inactive
same,Potency,[2],inactive
CC(C)CC(=O)OC[C@H]1O[C@@](COC(=O)CC(C)C)(O[C@H]2O[C@H](CO)[C@@H](O)[C@H](O)[C@H]2OC(=O)CC(C)C)[C@@H](OC(=O)CC(C)C)[C@@H]1O,Potency,[1],inactive
same,Potency,[2],inactive
O=C(O)CCc1cc2ccoc2cc1O[C@@H]1O[C@H](CO[C@@H]2OC[C@](O)(CO)[C@H]2O)[C@@H](O)[C@H](O)[C@H]1O,Potency,[1],inactive
same,Potency,[2],inactive
CC(/C=C/C1(O)C(C)(C)CC(O)CC1(C)O)OC1OC(CO)C(O)C(O)C1O (stereo not drawn),Potency,[1],inactive
same,Potency,[2],inactive
CC(=O)OC[C@@]12[C@H](O)C[C@@H](C)[C@]3(C[C@@H](c4ccoc4)OC3=O)[C@H]1C[C@H](O)C[C@]21CO1,Potency,[1],inactive
same,Potency,[2],inactive
COC(=O)C1=CO[C@@H](O[C@@H]2O[C@H](CO)[C@@H](O)[C@H](O)[C@H]2O)[C@@H]2[C@@H](C)[C@@H](O)C[C@H]12,Potency,[1],inactive
same,Potency,[2],inactive
CC(C)C1=CC2=CCC3[C@](C)(CCC[C@@]3(C)C(=O)O)C2CC1O (stereo partly drawn),Potency,[1],inactive
same,Potency,[2],inactive
COc1cc2c(cc1O)C1(Cc3ccc4c(c3C1=O)OCO4)N(C)CC2 (stereo not drawn),Potency,[1],inactive
same,Potency,[2],inactive
C[C@H]1CC[C@@]2(OC1)O[C@H]1CC3C4CC=C5C[C@H](O)C[C@@H](O[C@@H]6O[C@@H](C)[C@H](O)[C@@H](O)[C@H]6O[C@@H]6O[C@@H](C)[C@H](O)[C@@H](O)[C@H]6O)[C@]5(C)C4CC[C@]3(C)[C@H]1[C@@H]2C (stereo partly drawn),Potency,[1],inactive
same,Potency,[2],inactive
CC(C)(O)CNc1nc(Nc2ccnc(C(F)(F)F)c2)nc(-c2cccc(C(F)(F)F)n2)n1,Potency,[1],20.9 µM (active)
same,Potency,[2],20.9 µM (active)
CC1CC(O)C2(C)C(C(=O)O)=CCCC2C1(C)CCc1ccoc1 (stereo not drawn),Potency,[1],inactive
same,Potency,[2],inactive
CC1CCC2(NC1)OC1C(=O)C3C4CCC5CC(O[C@@H]6O[C@H](CO)[C@@H](O)[C@H](O)[C@H]6O[C@@H]6O[C@@H](C)[C@H](O)[C@@H](O)[C@H]6O)CCC5(C)C4CCC3(C)C1C2C (stereo partly drawn),Potency,[1],inactive
same,Potency,[2],inactive
C[C@@H]1CC[C@]2(C(=O)O)CC[C@]3(C)C(=CCC4[C@]5(C)C(CC[C@]43C)C(C)(C)[C@@H](O)[C@H](O)[C@@H]5O)C2[C@]1(C)O (stereo partly drawn),Potency,[1],inactive
same,Potency,[2],inactive
O=C1NCc2nc3ccccc3c(=O)n2C1Cc1c[nH]c2ccccc12 (stereo not drawn),Potency,[1],inactive
same,Potency,[2],inactive
C[C@@H]1O[C@@H](OC[C@H]2O[C@@H](OCC3CCC4CC3C4(C)C)[C@H](O)[C@@H](O)[C@@H]2O)[C@H](O)[C@H](O)[C@H]1O (stereo partly drawn),Potency,[1],inactive
same,Potency,[2],inactive
COc1cc(/C=C/C(=O)O[C@H]2[C@H](O)[C@@H](CO)O[C@@]2(CO)O[C@H]2O[C@H](COC(=O)c3ccc(O)cc3)[C@@H](O)[C@H](O)[C@H]2O)cc(OC)c1OC,Potency,[1],inactive
same,Potency,[2],inactive
CC1(C)CCC2(C(=O)OC3OC(COC4OC(CO)C(O)C(O)C4O)C(O)C(O)C3O)CCC3(C)C(=CCC4C5(C)CCC(O)C(C)(C(=O)O)C5CCC43C)C2C1O (stereo not drawn),"activity change, negative = viability loss",[1],0.116% [at 9.23 µM]
same,outcome,[2],inactive [at 9.23 µM]
CC(C)[C@H]1CCC(CO)=C[C@@H]1/C=C(\CO)C(=O)O,Potency,[1],inactive
same,Potency,[2],inactive
CCNC(=O)CCC/C=C\C[C@@H]1[C@@H](/C=C/C(O)CCc2ccccc2)[C@@H](O)C[C@@H]1O (stereo partly drawn),Potency,[1],inactive
same,Potency,[2],inactive
CC(C)=CCc1ccc(Oc2c(O)cc(C)cc2CO)c(C(=O)O)c1O,Potency,[1],inactive
same,Potency,[2],inactive
COc1cc(C2c3cc(O)c(OC)cc3CC(CO)C2CO)ccc1O (stereo not drawn),Potency,[1],inactive
same,Potency,[2],inactive
CC1CCC2C(C(=O)O)=CC3C(O)C(C)(C)CC123 (stereo not drawn),Potency,[1],inactive
same,Potency,[2],inactive
C=CC(C)(C)C12CC3C(=O)NC(Cc4cnc[nH]4)C(=O)N3C1Nc1ccccc12 (stereo not drawn),Potency,[1],inactive
same,Potency,[2],inactive
C[C@@]12C[C@]3(O)O[C@H](O1)[C@]1(COC(=O)c4ccccc4)[C@H]3C[C@@]12O[C@@H]1O[C@H](COC(=O)c2ccccc2)[C@@H](O)[C@H](O)[C@H]1O,Potency,[1],inactive
same,Potency,[2],inactive
